Measured values published in PubChem BioAssay AID489018 (Southern Research Specialized Biocontainment Screening …, 2010).
Screen size: about 2,300 compounds; about 350 (15%) were called active. The rule behind the calls is not given here. Only a sample is shown. Entries with a potency or affinity are not part of this list.

Assay: HepG2 cell cytotoxicity, dose response, cytotoxicity control for non-replicating M. tuberculosis project (AID 489018);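 note: HepG2 human liver cells; 100% = vehicle-treated cells and 0% = background signal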
Conditions: series mostly up to 20 µM; viability: at the top concentration

Compound	viability
S=C1SCN(Cc2ccco2)CN1Cc1ccco1	90.5% (inactive)
CN(C)S(=O)(=O)c1ccc(C(=O)Oc2ccccc2)cc1	91% (inactive)
CCC(C)[C@H]1CN=C(N)N1CCc1cccc2ccccc12 (stereo partly specified)	85.5% (inactive)
Cc1cc(-c2c(C)[nH]n(-c3ccccc3)c2=O)n[nH]1	72.7% (inactive)
C/C(=N\Nc1nc2ccccc2nc1C)c1ccccc1O	91.6% (inactive)
COc1ccc2oc(=O)c(/C(C)=N/NC(=O)c3ccncc3)cc2c1	104% (inactive)
N=c1oc2ccc(Cl)cc2cc1C(=O)NC1CCCCCC1	87.9% (inactive)
O=C(Oc1ccc(F)cc1)c1ccc2c(=O)n3c(nc2c1)CCC3	96.7% (inactive)
Cc1ccc(-c2nnc(SCC#CCOC(=O)c3ccco3)o2)cc1	104% (inactive)
CCOC(=O)C1=C(C)C/C(=N\NC(=O)c2ccccc2O)CC1	81.2% (inactive)
Cc1cc(C)nc(Sc2ncnc(N)c2[N+](=O)[O-])n1	80.1% (inactive)
Oc1ccccc1-c1nnc(COc2ccccc2)o1	89.6% (inactive)
CC(C)N1CCc2c(sc(NC(=O)CCS(=O)(=O)c3ccccc3)c2C#N)C1	104% (inactive)
CNC(=O)COC(=O)c1ccc(-c2nc3ccccc3s2)s1	91.7% (inactive)
CCCCNC(=O)Nc1nnc(-c2ccc(OCC)cc2)o1	100% (inactive)
Cc1ccc(CCC(=O)Nc2ccc(C)c(C)c2)o1	97.3% (inactive)
Cc1ccc(C(=O)Nc2nnc(C3=COCCO3)o2)cc1C	87.5% (inactive)
C/C(=C\C(=O)c1ccc(Br)cc1)NNC(=O)c1ccccc1	70.2% (inactive)
Cc1n[nH]c(=S)n1/N=C/c1ccc(OCc2ccc(Cl)cc2Cl)cc1	103% (inactive)
O=C(O)c1ccccc1-c1ccccc1C(=O)Nc1nc2ccccc2s1	105% [at 5 µM] (inactive)
CC(C)(C)c1csc(NC(=O)c2ccccc2O)n1	82.3% (inactive)
Cc1ccc2c(c1)C(=O)C(=O)N2CCCOc1ccccc1	108% (inactive)
CCCn1c(NC(=O)c2ccc([N+](=O)[O-])o2)nc2ccccc21	91.1% (inactive)
COC(=O)c1ccc(C(=O)NC2CCCc3c2cnn3-c2cc(F)cc(F)c2)nc1 (stereo unspecified)	74% (inactive)
COC(=O)C1=C(C)N(CC2CC2)C(=NCc2cccc(Cl)c2)N[C@H]1c1ccccc1	76.5% (inactive)

Compound	viability
O=C(COC(=O)c1cccc(C(F)(F)F)c1)NCc1ccccc1	99.9% (inactive)
CCOC(=O)COc1cc(N)c(Cl)cc1Cl	80.8% (inactive)
CC(C)C1O/C(=N/C(=O)Nc2ccc(Cl)c(Cl)c2)NC1=O (stereo unspecified)	95.4% (inactive)
O=c1c2ccccc2sn1-c1ccccc1	93.9% (inactive)
COC(=O)COc1ccc2cc(-c3ccc(OC)cc3)c(=O)oc2c1	105% (inactive)
CC(C)(C)NC(=O)C(=O)NNC(=O)c1ccc(C(C)(C)C)cc1	88.5% (inactive)
C#CCSc1nnc(-c2cccc3ccccc23)o1	85.7% (inactive)
O=C(COC(=O)CCc1c[nH]c2ccccc12)NCc1ccc2c(c1)OCO2	109% (inactive)
O=C(COC(=O)CCc1c[nH]c2ccccc12)NCc1ccc(Cl)cc1	108% (inactive)
COc1ccc(OC(=O)CCc2c[nH]c3ccccc23)cc1	103% (inactive)
N#Cc1ccc(COC(=O)CCc2c[nH]c3ccccc23)cc1	108% (inactive)
CCc1ccc(NC(=O)C(=O)NNC(=O)COc2cccc(OC)c2)cc1	111% (inactive)
O=C(NNc1nc2cc3c(cc2s1)OCCO3)c1ccccc1	98.9% (inactive)
O=[N+]([O-])c1ccc(CNc2cccc(Cl)c2)s1	98.3% (inactive)
CC1=NN(C(=O)c2csc(C)c2C)C(O)(C(F)(F)F)C1 (stereo unspecified)	98% (inactive)
CCOCC(=O)Nc1nc2ccc(C)cc2s1	87.5% (inactive)
CCN(CC)CCSc1nnc2c3cc(C)ccc3n(Cc3ccccc3)c2n1	94% [at 5 µM] (inactive)
O=C(Nc1nc2ccccc2n1CCN1CCCC1)c1ccc(Cl)cc1	97.8% [at 5 µM] (inactive)
O=C(Nc1nc2ccccc2n1CCN1CCCC1)C1CCCCC1	105% (inactive)
Cc1cccc(NC(=O)COC(=O)CCc2c[nH]c3ccccc23)c1	100% (inactive)
O=C(COC(=O)c1ccccc1Cl)NCCC1=CCCCC1	106% [at 5 µM] (inactive)
O=c1cc2[nH]c3ccccc3c(=O)n2nc1-c1ccccc1	96.7% (inactive)
CC1CC(C)CN(C(=O)COC(=O)c2ccc([N+](=O)[O-])o2)C1 (stereo unspecified)	98.8% (inactive)
COc1ccc(CCCC(=O)NCc2ccccc2)cc1C	104% (inactive)
COc1ccc(S(=O)(=O)NCc2ccc3c(c2)cc(C)n3C)cc1	105% (inactive)

Compound	viability
COC(=O)COc1ccc2c(-c3ccc(OC)cc3)cc(=O)oc2c1	105% (inactive)
C=C1CCC[C@]2(C)C[C@H]3OC(=O)C(CNC(C)CCCC(C)C)[C@H]3CC12 (stereo partly specified)	84.6% (inactive)
O=C(Oc1ccccc1Cl)c1ccc2c(=O)n3c(nc2c1)CCC3	96.1% (inactive)
CC(/C=C/c1cccc([N+](=O)[O-])c1)=N\NC(=O)c1ccncc1	92.2% (inactive)
COC(=O)COc1cccc(/C=N/NC(=O)CCSc2ccccc2)c1	99.2% [at 5 µM] (inactive)
Cc1occc1C(=O)N/N=C/C(Br)=C\c1ccccc1	73.8% (inactive)
O=C(N/N=C/c1ccc[nH]1)c1ccc2c(c1)OCO2	94.7% [at 5 µM] (inactive)
CC(/C=C/c1ccccc1)=N\NC(=O)c1ccc2c(c1)OCCO2	101% [at 5 µM] (inactive)
C/C(=N\NC(=O)c1cccs1)c1ccc2c(c1)OCO2	86.2% (inactive)
O=C(N/N=C\c1ccccc1OCc1ccccc1)c1ccco1	106% (inactive)
Cc1occc1C(=O)N/N=C/c1ccc[nH]1	94.7% (inactive)
C/C(Cn1nnc([N+](=O)[O-])n1)=N\NC(=O)c1ccncc1	83.8% (inactive)
COC(=O)CN(C#N)c1nc(SC)nc(N(C)C)n1	103% (inactive)
O=C1CCC/C(=N/Nc2ccc(Cl)cc2)C1	87.1% (inactive)
CCOCCOC(=O)c1ccc(NC(=O)C2COc3ccccc3O2)cc1 (stereo unspecified)	107% (inactive)
Cc1ccc(C)c(NC(=O)c2cc([N+](=O)[O-])cc([N+](=O)[O-])c2)c1	116% (inactive)
Cc1cc(Cl)ccc1OC(C)C(=O)Nc1ccc([N+](=O)[O-])cn1 (stereo unspecified)	105% (inactive)
O=C(CCc1ccc(Oc2cc([N+](=O)[O-])cc([N+](=O)[O-])c2)cc1)N1CCCCC1	85.8% (inactive)
Cc1cc(C)n(C(=O)c2ccc([N+](=O)[O-])cc2[N+](=O)[O-])n1	102% (inactive)
Cc1ccccc1-n1ncc2c([N+](=O)[O-])cc([N+](=O)[O-])cc21	97% (inactive)
N/C(=N/OC(=O)c1ccccc1Cl)c1ncc([N+](=O)[O-])s1	102% (inactive)
COc1ccc(OC)c(NC(=O)C(=O)NNC(=O)C23CC4CC(CC(C4)C2)C3)c1	87.2% (inactive)
Brc1ccc(-c2ccc(CNCc3ccccn3)o2)cc1	104% [at 5 µM] (inactive)
Cc1ccc2c(c1)c1c3n2CCN=C3CCC1	97.6% (inactive)
Cc1ccc2[nH]c3c(c2c1)CCCC3NCCO (stereo unspecified)	101% (inactive)

Compound	viability
O=C(COc1cccc2ccccc12)Nc1nc2ccccc2[nH]1	106% (inactive)
O=C(OCC(=O)N1CCC(c2ccccc2)=N1)c1ccc([N+](=O)[O-])s1	103% [at 5 µM] (inactive)
Cc1ccc(C(=O)NNC(=S)NC(=O)c2ccc(Cl)cc2)cc1	91.2% [at 5 µM] (inactive)
CCCCCOc1ccc(CSC2=NCCN2)cc1[N+](=O)[O-]	93.7% (inactive)
Cc1cc(Br)ccc1OCCCCN1CCC(C)CC1	80.7% (inactive)
CCOC(=O)CCNC(=O)c1ccc2nc(C3CCCCC3)oc2c1	103% (inactive)
CCOc1ccc(/C=N/OCC(=O)Nc2ccc3c(c2)OCO3)cc1	94.3% (inactive)
O=C(Cn1cc([N+](=O)[O-])nc1[N+](=O)[O-])N1CCN(c2ccccc2)CC1	97.3% [at 5 µM] (inactive)
CC1=NN(C(=O)c2ccc(Cn3nc(C)c(Br)c3C)cc2)C(O)(C(F)(F)F)C1 (stereo unspecified)	80.5% (inactive)
O=C(c1ccccc1[N+](=O)[O-])N1N=C(c2ccccc2)CC1(O)C(F)(F)F (stereo unspecified)	101% [at 5 µM] (inactive)
Cc1ccc(OC(=O)c2ccc(Br)o2)cc1	101% (inactive)
O=C1NCC(O)=C1C=Nc1ccccc1O	100% [at 5 µM] (inactive)
COc1cccc(NC(=O)c2ccc(Cn3cc([N+](=O)[O-])cn3)o2)c1	97.7% (inactive)
CCc1cccc(OCCCn2ccnc2)c1	101% [at 5 µM] (inactive)
CCOc1ccc(OCC(=O)Nc2ccc(OC)cc2)cc1	96% (inactive)
Cc1ccc(-c2noc(CCC(=O)Nc3cccc(C#N)c3)n2)cc1	100% (inactive)
Cn1cccc1/C=C1/C(=O)NC(=S)N(Cc2ccc(F)cc2)C1=O	107% (inactive)
CCN1/C(=C(\O)c2ccccc2)C(=O)c2ccccc2S1(=O)=O	71% (inactive)
Cc1cc(Nc2ccccc2)n(-c2nc3ccccc3[nH]2)n1	90.5% [at 5 µM] (inactive)
Cc1cc(NC(=O)c2ccccc2F)n(-c2nc3ccccc3[nH]2)n1	100% (inactive)
Cc1ccc(C(=O)N/N=C\c2ccc(-c3ccc(Cl)cc3)o2)cn1	90.8% (inactive)
CCN1CSC(=S)N(Cc2ccc(OC)cc2)C1	86.2% (inactive)
COc1cc(/C=N/N(C)C)ccc1OC(=O)c1cccs1	108% (inactive)
O=C(CC1CCCCC1)NCc1ccccc1	98.8% (inactive)
Cc1ccn2c(NC3CCCC3)c(-c3ccccn3)nc2c1	107% [at 5 µM] (inactive)

Compound	viability
COc1cccc(-c2nnc(NC(=O)c3cccc(F)c3)o2)c1	91.6% [at 5 µM] (inactive)
O=C(Nc1nnc(-c2ccc(F)cc2)o1)c1cc(Cl)sc1Cl	89.7% (inactive)
COc1cccc(C(=O)Nc2nnc(-c3ccc(F)cc3)o2)c1	80.5% (inactive)
Cc1ccc(C(=O)Nc2nnc(-c3ccncc3)o2)cc1	103% (inactive)
Cc1cccc(C(=O)Nc2nnc(-c3cccnc3)o2)c1	95.1% (inactive)
O=C(Nc1nnc(-c2ccc(Cl)cc2)o1)c1ccccc1Br	83.9% (inactive)
COc1ccc(C(=O)Nc2nnc(-c3ccccc3)o2)cc1OC	90% (inactive)
COc1cccc(C(=O)OCC(=O)Nc2nnc(-c3ccccc3)o2)c1	94% (inactive)
O=C1c2cccc3c([N+](=O)[O-])ccc(c23)C(=O)N1c1ccc(Cl)cn1	80.3% (inactive)
Cc1ccc(OCCCCn2ccnc2)c(Cl)c1	98.8% (inactive)
O=C(CCNc1cccc(Cl)c1)c1ccco1	98.8% [at 5 µM] (inactive)
CSc1ccccc1NC(=O)c1cc(C(C)C)on1	101% (inactive)
COc1ccc(/C=C2\COc3ccccc3C2=O)cc1OC	93% (inactive)
COc1cccc(C(=O)OCC(=O)c2ccc(Br)s2)c1OC	94.5% (inactive)
CCCCOC(=O)Cn1c(-c2ccccc2)nc2ccccc2c1=O	104% (inactive)
O=C(Nc1nnc(-c2ccccc2Cl)o1)c1cccnc1	91.2% (inactive)
O=C(Nc1nnc(-c2ccccc2Cl)o1)c1ccco1	102% (inactive)
O=C(Nc1nnc(-c2ccc(Cl)cc2)o1)c1cccc(N2C(=O)CCC2=O)c1	96.9% (inactive)
COc1ccc(-c2nnc(NC(=O)C3=COCCO3)o2)cc1	81.8% (inactive)
COc1ccc(C(=O)Nc2nnc(C3=COCCO3)o2)cc1	96.1% (inactive)
O=C(Nc1ccc(S(=O)(=O)N2CCOCC2)cc1)c1ccc([N+](=O)[O-])s1	104% [at 5 µM] (inactive)
